The record followed here is PubChem BioAssay AID1347056 (Sanford-Burnham Center for Chemical Genomics, 2019).

Out of some 360,000 compounds screened, about 3,600 (1%) were called active.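 Rule for the calls: active = compounds whose plate-normalised and pattern-corrected inhibition of the luciferase reporter signal at the single screening dose is 50% or more; inactive = the rest.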 This excerpt belongs to a sample that is enriched for actives.

The assay can be described thus: inhibitors of TROY-driven NF-kB signaling, primary screen, Q293 LMP1-TROYcd cells, NF-kB luciferase, uHTS (AID 1347056). The note with it: Q293 LMP1-TROYcd NF-kB luciferase reporter, 4 h; at 10 µM; active compounds read high. In general terms: In a reporter assay the amount or activity of a reporter protein is the signal.
Regarding `COc1cccc(-c2nc3ccc(N4CCN(C)CC4)cc3[nH]2)c1`, the inhibition (as a rule, the change of the read-out against control, counted positive when it falls) is 79.8% (active).

Turning to `Cc1ccc(C)c(NC2=NCCCS2)c1`, the inhibition is 1.74% (inactive).

Turning to `COc1ccc(-n2nnnc2C(c2cccc3ccccc23)N2CCC(n3c(=O)[nH]c4ccccc43)CC2)cc1` (stereo not given), the inhibition is 27.6% (inactive).

For `CNC(=O)Nc1ccc(C(O)(C(=O)OC)C(F)(F)F)cc1` (stereo not given), the inhibition was -7.62% (inactive).

Turning to `CNCC(O)c1cc(F)c(OCc2ccccc2)c(OCc2ccccc2)c1F` (stereo not given), the inhibition was 8.14% (inactive).

On to `CCOC(=O)C1SC2(C(F)(F)C(F)F)CC1(O)c1c(c(OC)c3occc3c1OC)O2` (stereo not given), for which the inhibition is -1.26% (inactive).

On to `CCC(C)(O)C(=O)OC1C(=O)OC2CC3C(C)=CC(=O)C(O)C3(C)C3C4(O)OCC23C1C(C)C4O` (stereo not given), for which the inhibition is 83.5% (active).

Turning to `CCCCCCN=C(CC)c1c(O)n(CCCC)c(=O)[nH]c1=O`, the inhibition is 17.9% (inactive).

In the case of `COc1cc(C(c2c(O)c3ccccc3oc2=O)c2c(C)n(C)n(-c3ccccc3)c2=O)ccc1O` (stereo not given), the inhibition is -7.22% (inactive).

Regarding `O=c1[nH]c2ccccc2n1C1CCN(C(c2ccnc3ccccc23)c2nnnn2Cc2ccccc2)CC1` (stereo not given), the inhibition was 73.9% (active).

In the case of `Cn1cc(C(=O)OCC(=O)N2CCCC2)c2ccccc21`, the inhibition is 8.39% (inactive).

Regarding `CCOC(=O)c1c(N)n(Cc2ccccc2)c2nc3ccccc3nc12`, the inhibition was 51.6% (active).

Consider `CC(=O)Nc1ccc(C(=O)C(Cc2ccccc2)N(C)C)cc1` (stereo not given), for which the inhibition is 0.62% (inactive).

In the case of `CN(C)CC1Oc2ccccc2OC1(O)c1ccccc1` (stereo not given), the inhibition is 1.73% (inactive).

For the molecule `CC(=O)OC1C2(CC3N4C(=O)C5(CO)SSC4(CC31O)C(=O)N5C)OC(C)C(C)(C)C2=O` (stereo not given), the inhibition is 64.8% (active).

Regarding `O=C(CCCn1c(=O)[nH]c2cc(Cl)ccc2c1=O)N1CCC2(CC1)OCCO2`, the inhibition was 7.33% (inactive).

With `CCOC(=O)c1cccc(C2=C(CNC(=O)c3ccncc3)[C@H]3CC[C@@H](C2)N3Cc2ccccc2)c1`, the inhibition is -20.1% (inactive).

Regarding `CN1CCC(OC(=O)c2cccc(F)c2)CC1`, the inhibition was -37.5% (inactive).

As to `O=c1[nH]c2ccccc2n1C1CCN(C(c2ccccc2)c2nnnn2Cc2ccccc2)CC1` (stereo not given), the inhibition was 18.3% (inactive).

On to `CCN1c2nc3c(C)cccn3c(=O)c2CC2(C(=O)N(C)C(=O)N(C)C2=O)C1C` (stereo not given), for which the inhibition was -6.84% (inactive).

`CCCCCCCCCCCCn1ccc(=N)cc1`: the inhibition was 64% (active).

Take `CCOC(=O)[C@]12Cc3ccccc3[C@H]1N(C1CCCCC1)C(=O)c1cc(OC)ccc12`: the inhibition is 36.6% (inactive).

For `COc1cc(Cn2c(N)c(C(=O)NCc3ccco3)c3nc4ccccc4nc32)cc(OC)c1OC`, the inhibition was 13.5% (inactive).

Turning to `COc1ccc(-c2nn(CCC#N)cc2C(=O)O)cc1`, the inhibition was -1.21% (inactive).

In the case of `Cc1ccc(OC(=O)N(C)C[C@@H]2OCc3cnnn3CCCC(=O)N([C@H](C)CO)C[C@@H]2C)cc1`, the inhibition was 0.42% (inactive).

As for `CC(C)c1ccc(OCC(=O)N2CCCN(C)CC2)cc1`, the inhibition is -4.27% (inactive).

On to `CCn1cc(CN2CCCC(C(=O)c3cccc(C(F)(F)F)c3)C2)cn1` (stereo not given), for which the inhibition was 10.1% (inactive).

Consider `CC(=O)Nc1ccccc1C(=O)OCC(=O)c1cccc2ccccc12`, for which the inhibition is -7.86% (inactive).

Regarding `CC1CCC(N(C)C2CCN(C)CC2)CC1` (stereo not given), the inhibition was 18.6% (inactive).

Turning to `COc1ccc(C(=O)C2CN(C)CC2C(=O)c2ccc(OC)cc2)cc1` (stereo not given), the inhibition was -76.8% (inactive).

In the case of `Cc1nc2nc(C)c(CCC(=O)N3CCC4(CC3)OCCO4)c(C)n2n1`, the inhibition was 3.18% (inactive).

Turning to `CCOC(=O)C(O)(c1ccc(N)c(OC)c1)C(F)(F)F` (stereo not given), the inhibition is 7.19% (inactive).

Regarding `Cc1ccc(C2CN(C)CC2C(=O)c2ccc(F)cc2)cc1` (stereo not given), the inhibition is 57.6% (active).

For `O=C(Nc1cccc2ccccc12)N1CCC2(CC1)OCCO2`, the inhibition was 38.5% (inactive).

`NCCc1c[nH]c2ccc(O)cc12`: the inhibition was 13% (inactive).
